According to PMC7862700, “An all-to-all approach to the identification of sequence-specific readers for epigenetic DNA modifications on cytosine”:

Experiments:
Assay in all cases: DAPPL (digital affinity profiling via proximity ligation, sequencing); 10 mM Tris-HCl pH 7.5, 50 mM NaCl, 1 mM DTT, 4% glycerol, room temperature, 30 min; GST-TFs on glutathione beads, 16-mer random dsDNA library, 0.1% formaldehyde crosslink after washing; high values mean tight binding
[1] = biological target: T1, FLI1 (Homo sapiens, UniProt Q01543 1-452); conditions: protein: recombinant; tags: N-terminal GST; dsDNA, one strand shown
T1 sequence: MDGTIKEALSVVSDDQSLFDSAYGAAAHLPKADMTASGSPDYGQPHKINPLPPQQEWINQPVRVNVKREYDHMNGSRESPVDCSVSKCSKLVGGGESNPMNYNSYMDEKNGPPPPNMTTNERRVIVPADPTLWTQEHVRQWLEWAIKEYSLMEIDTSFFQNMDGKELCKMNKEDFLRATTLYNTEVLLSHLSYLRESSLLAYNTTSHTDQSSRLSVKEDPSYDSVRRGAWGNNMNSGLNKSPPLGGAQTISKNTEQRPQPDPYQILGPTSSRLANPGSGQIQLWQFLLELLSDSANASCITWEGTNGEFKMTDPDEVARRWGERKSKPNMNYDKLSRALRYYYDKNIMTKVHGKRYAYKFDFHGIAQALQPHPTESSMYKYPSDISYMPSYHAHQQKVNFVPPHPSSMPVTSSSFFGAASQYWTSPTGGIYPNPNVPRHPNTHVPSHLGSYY
Procedure, shortened: (§1)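 Human transcription factors fused to GST were expressed in yeast, captured on glutathione beads, given DNA barcodes and pooled with a GST-only negative control. Pools were incubated with 200 nmole of a 16-mer random double-stranded DNA library in Tris/NaCl/DTT/glycerol buffer at room temperature for 30 min. They were then washed, crosslinked with 0.1% formaldehyde, proximity-ligated (BsaI/T4 ligase, 1 h, 37 °C), PCR-amplified and sequenced on an Illumina NextSeq500. Binding signal is each 6-mer's read frequency for a factor divided by its frequency for the GST control.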

[2] = biological target: T2, ELK1 (Homo sapiens, UniProt P19419 1-428); conditions: protein: recombinant; tags: N-terminal GST; dsDNA, one strand shown
T2 sequence: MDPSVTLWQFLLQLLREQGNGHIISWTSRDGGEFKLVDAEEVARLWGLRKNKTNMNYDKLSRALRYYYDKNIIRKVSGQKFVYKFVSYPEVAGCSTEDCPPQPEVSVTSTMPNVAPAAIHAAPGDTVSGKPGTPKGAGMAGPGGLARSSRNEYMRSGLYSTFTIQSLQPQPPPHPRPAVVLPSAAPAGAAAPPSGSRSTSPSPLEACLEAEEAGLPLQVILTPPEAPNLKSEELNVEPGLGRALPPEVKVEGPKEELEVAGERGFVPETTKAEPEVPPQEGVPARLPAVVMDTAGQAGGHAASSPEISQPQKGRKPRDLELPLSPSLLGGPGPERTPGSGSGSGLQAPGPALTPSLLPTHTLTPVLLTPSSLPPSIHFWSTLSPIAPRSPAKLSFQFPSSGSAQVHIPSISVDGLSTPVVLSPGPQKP
Procedure, shortened: as §1

[3] = biological target: T3, GABPA (Homo sapiens, UniProt Q06546 1-454); conditions: protein: recombinant; tags: N-terminal GST; dsDNA, one strand shown
T3 sequence: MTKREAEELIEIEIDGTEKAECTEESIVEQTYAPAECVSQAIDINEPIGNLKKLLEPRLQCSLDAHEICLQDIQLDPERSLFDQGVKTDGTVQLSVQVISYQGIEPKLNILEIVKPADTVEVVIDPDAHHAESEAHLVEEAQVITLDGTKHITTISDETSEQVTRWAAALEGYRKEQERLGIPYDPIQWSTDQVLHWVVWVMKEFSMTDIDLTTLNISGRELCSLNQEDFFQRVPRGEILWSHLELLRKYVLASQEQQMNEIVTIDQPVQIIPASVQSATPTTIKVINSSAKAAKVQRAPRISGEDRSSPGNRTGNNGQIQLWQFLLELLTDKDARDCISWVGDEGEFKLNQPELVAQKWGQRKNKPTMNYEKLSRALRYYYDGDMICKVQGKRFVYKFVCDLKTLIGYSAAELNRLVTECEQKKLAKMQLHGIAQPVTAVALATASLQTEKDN
Procedure, shortened: as §1

[4] = biological target: T4, ERG (Homo sapiens, UniProt P11308 1-479); conditions: protein: recombinant; tags: N-terminal GST; dsDNA, one strand shown
T4 sequence: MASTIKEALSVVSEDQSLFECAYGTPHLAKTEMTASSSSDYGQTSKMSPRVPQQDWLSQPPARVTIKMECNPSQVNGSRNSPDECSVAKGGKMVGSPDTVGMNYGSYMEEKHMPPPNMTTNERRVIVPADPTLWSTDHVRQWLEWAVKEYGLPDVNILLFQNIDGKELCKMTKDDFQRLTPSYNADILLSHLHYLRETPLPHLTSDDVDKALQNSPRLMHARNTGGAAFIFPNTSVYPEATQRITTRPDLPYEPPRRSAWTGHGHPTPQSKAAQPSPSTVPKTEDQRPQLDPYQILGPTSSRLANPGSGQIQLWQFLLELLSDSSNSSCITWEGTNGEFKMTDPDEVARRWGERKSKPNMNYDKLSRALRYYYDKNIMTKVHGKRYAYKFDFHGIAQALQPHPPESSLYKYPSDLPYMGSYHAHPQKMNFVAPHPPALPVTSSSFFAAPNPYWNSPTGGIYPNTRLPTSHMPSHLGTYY
Procedure, shortened: as §1

[5] = biological target: ELF1 (Homo sapiens, UniProt P32519 1-619); conditions: protein: recombinant; tags: N-terminal GST; dsDNA, one strand shown
Procedure, shortened: as §1

[6] = biological target: T5, EHF (Homo sapiens, UniProt Q9NZC4 1-300); conditions: protein: recombinant; tags: N-terminal GST; dsDNA, one strand shown
T5 sequence: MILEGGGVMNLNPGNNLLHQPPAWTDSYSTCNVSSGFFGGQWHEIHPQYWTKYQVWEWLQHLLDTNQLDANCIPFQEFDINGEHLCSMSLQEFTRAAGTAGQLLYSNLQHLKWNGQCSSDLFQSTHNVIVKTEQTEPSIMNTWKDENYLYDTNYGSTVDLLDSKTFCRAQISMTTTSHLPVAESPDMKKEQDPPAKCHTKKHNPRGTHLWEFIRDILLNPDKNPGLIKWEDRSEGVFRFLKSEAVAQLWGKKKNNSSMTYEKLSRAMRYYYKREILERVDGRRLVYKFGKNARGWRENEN
Procedure, shortened: as §1

[7] = biological target: SPI1 (Homo sapiens, UniProt P17947 1-270); conditions: protein: recombinant; tags: N-terminal GST; dsDNA, one strand shown
Procedure, shortened: as §1

[8] = biological target: SPIB (Homo sapiens, UniProt Q01892 1-262); conditions: protein: recombinant; tags: N-terminal GST; dsDNA, one strand shown
Procedure, shortened: as §1

[9] = biological target: T6, ELK3 (Homo sapiens, UniProt P41970 1-407); conditions: protein: recombinant; tags: N-terminal GST; dsDNA, one strand shown
T6 sequence: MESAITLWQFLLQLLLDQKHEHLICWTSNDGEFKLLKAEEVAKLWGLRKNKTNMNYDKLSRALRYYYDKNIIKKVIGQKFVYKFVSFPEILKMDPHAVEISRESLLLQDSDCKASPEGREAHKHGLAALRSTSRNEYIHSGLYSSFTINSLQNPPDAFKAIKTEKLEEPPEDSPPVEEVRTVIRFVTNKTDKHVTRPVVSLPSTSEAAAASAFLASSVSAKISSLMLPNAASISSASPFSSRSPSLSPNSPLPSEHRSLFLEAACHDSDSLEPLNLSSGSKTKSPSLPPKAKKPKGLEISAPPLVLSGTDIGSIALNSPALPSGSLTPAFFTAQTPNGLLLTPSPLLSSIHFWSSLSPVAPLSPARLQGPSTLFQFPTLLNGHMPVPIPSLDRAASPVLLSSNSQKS
Procedure, shortened: as §1

[10] = biological target: T7, FEV (Homo sapiens, UniProt Q99581 1-238); conditions: protein: recombinant; tags: N-terminal GST; dsDNA, one strand shown
T7 sequence: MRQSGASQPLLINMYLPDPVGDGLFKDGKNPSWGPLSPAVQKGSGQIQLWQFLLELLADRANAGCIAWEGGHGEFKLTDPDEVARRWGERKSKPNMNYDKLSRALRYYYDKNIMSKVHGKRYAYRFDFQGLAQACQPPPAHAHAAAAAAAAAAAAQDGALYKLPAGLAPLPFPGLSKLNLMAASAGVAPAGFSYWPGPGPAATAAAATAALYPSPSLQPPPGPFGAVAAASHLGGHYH
Procedure, shortened: as §1

[11] = biological target: ETV5 (Homo sapiens, UniProt P41161 1-510); conditions: protein: recombinant; tags: N-terminal GST; dsDNA, one strand shown
Procedure, shortened: as §1

[12] = biological target: HSF1 (Homo sapiens, UniProt Q00613 1-529); conditions: protein: recombinant; tags: N-terminal GST; chain copies: 3; dsDNA, one strand shown
Procedure, shortened: as §1

[13] = biological target: T8, SPIC (Homo sapiens, UniProt Q8N5J4 1-248); conditions: protein: recombinant; tags: N-terminal GST; dsDNA, one strand shown
T8 sequence: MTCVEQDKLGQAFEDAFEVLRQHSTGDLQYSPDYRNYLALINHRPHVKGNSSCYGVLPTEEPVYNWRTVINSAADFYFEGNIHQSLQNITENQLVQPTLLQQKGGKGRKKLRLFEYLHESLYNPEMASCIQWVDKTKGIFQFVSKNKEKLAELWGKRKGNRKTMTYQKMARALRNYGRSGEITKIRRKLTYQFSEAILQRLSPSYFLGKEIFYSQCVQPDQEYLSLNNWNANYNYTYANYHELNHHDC
Procedure, shortened: as §1

[14] = biological target: ELF4 (Homo sapiens, UniProt Q99607 1-663); conditions: protein: recombinant; tags: N-terminal GST; dsDNA, one strand shown
Procedure, shortened: as §1

[15] = biological target: T9, ELK4 (Homo sapiens, UniProt P28324-2 1-405); conditions: protein: recombinant; tags: N-terminal GST; dsDNA, one strand shown
T9 sequence: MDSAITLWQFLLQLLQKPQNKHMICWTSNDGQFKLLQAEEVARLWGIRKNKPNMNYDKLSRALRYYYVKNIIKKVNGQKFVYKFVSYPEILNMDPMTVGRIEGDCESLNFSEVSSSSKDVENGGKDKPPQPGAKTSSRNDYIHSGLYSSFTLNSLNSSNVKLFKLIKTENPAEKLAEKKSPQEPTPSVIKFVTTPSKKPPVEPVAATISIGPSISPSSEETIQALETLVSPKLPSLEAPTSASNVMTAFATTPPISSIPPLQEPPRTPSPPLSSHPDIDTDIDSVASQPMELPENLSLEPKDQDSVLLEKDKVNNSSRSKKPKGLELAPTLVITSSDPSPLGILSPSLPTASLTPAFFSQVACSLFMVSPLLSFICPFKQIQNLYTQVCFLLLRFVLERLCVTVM
Procedure, shortened: as §1

[16] = biological target: T10, ETV2 (Homo sapiens, UniProt O00321 1-342); conditions: protein: recombinant; tags: N-terminal GST; dsDNA, one strand shown
T10 sequence: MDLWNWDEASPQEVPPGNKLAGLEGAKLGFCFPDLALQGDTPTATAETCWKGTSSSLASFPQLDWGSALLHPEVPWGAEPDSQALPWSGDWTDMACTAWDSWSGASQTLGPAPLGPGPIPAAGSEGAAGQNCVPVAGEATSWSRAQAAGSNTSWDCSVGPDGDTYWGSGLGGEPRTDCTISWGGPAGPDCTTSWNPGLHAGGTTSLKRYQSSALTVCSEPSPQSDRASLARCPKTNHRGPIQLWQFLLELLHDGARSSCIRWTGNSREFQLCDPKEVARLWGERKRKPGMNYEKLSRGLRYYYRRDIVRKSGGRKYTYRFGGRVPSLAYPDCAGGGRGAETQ
Procedure, shortened: as §1

[17] = biological target: T11, ELF3 (Homo sapiens, UniProt P78545 1-371); conditions: protein: recombinant; tags: N-terminal GST; dsDNA, one strand shown
T11 sequence: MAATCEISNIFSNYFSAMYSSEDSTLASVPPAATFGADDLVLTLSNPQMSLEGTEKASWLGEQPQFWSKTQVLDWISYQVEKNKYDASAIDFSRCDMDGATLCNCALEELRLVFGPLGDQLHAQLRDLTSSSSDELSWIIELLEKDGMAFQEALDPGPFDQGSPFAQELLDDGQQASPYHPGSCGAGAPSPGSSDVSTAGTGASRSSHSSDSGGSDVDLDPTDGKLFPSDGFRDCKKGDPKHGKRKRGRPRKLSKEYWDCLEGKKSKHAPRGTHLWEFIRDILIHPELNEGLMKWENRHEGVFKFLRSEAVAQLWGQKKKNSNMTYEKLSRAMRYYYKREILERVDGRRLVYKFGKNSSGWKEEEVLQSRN
Procedure, shortened: as §1

[18] = biological target: CRX (Homo sapiens, UniProt O43186 1-299); conditions: protein: recombinant; tags: N-terminal GST; dsDNA, one strand shown
Procedure, shortened: as §1

[19] = biological target: ETV1 (Homo sapiens, UniProt P50549 1-477); conditions: protein: recombinant; tags: N-terminal GST; dsDNA, one strand shown
Procedure, shortened: as §1

Chain of CRX (O43186 whole entry): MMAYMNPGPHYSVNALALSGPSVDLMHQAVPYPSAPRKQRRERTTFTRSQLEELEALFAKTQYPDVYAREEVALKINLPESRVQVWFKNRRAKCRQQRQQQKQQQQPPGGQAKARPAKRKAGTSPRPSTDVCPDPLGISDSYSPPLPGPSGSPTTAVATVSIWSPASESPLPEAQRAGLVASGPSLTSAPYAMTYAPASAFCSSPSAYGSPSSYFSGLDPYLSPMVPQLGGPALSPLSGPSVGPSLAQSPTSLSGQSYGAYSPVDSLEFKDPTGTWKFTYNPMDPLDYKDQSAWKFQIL
Chain of ETV1 (P50549 whole entry): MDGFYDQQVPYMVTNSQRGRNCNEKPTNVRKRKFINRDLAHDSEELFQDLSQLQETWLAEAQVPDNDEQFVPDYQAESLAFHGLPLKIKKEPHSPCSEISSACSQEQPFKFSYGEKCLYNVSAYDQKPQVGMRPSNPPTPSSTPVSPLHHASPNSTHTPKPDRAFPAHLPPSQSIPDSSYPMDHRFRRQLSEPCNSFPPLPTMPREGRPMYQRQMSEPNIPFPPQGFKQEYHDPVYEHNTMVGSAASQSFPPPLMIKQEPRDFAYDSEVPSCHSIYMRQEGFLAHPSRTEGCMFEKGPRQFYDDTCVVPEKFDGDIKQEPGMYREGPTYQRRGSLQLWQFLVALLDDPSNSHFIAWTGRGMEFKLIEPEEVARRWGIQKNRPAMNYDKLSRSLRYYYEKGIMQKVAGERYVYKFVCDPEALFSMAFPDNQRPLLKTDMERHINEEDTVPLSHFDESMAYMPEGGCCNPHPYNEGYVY
Chain of ELF1 (P32519 whole entry): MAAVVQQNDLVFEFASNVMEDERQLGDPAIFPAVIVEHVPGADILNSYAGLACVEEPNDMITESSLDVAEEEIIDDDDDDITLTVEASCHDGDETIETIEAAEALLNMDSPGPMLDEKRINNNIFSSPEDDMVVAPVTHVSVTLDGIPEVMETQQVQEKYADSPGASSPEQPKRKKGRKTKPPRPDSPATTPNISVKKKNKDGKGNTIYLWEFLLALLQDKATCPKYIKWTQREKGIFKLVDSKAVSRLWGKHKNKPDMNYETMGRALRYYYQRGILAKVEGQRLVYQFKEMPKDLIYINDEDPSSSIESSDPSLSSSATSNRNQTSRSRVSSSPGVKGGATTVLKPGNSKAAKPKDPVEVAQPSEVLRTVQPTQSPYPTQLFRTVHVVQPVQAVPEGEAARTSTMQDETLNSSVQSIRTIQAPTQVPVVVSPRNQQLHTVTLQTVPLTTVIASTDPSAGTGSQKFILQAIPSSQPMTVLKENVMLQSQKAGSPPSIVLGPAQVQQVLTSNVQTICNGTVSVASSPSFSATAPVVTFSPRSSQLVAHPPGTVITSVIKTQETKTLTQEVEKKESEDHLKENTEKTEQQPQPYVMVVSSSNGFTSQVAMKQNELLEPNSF
Chain of SPIB (Q01892 whole entry): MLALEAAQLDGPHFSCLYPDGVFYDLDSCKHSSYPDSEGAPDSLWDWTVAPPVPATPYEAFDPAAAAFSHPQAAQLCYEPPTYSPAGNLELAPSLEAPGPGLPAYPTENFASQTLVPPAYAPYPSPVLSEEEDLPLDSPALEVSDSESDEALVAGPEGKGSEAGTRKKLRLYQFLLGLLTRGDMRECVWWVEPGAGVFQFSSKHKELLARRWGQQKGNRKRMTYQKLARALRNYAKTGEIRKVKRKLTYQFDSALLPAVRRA
Chain of ETV5 (P41161 whole entry): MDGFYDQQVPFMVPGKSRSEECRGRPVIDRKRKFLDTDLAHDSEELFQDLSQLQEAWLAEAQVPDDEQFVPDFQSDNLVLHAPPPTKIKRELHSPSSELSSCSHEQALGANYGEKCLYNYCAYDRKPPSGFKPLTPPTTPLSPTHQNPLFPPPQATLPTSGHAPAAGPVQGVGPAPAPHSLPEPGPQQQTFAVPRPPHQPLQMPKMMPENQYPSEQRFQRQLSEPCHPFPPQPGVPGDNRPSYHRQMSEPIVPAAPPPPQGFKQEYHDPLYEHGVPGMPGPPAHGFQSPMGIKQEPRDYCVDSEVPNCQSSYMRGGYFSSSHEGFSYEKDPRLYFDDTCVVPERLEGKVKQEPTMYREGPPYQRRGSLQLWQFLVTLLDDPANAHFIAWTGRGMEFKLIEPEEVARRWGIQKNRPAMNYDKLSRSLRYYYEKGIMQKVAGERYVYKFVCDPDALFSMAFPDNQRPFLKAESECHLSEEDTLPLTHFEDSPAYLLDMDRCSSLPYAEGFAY
Chain of ELF4 (Q99607 whole entry): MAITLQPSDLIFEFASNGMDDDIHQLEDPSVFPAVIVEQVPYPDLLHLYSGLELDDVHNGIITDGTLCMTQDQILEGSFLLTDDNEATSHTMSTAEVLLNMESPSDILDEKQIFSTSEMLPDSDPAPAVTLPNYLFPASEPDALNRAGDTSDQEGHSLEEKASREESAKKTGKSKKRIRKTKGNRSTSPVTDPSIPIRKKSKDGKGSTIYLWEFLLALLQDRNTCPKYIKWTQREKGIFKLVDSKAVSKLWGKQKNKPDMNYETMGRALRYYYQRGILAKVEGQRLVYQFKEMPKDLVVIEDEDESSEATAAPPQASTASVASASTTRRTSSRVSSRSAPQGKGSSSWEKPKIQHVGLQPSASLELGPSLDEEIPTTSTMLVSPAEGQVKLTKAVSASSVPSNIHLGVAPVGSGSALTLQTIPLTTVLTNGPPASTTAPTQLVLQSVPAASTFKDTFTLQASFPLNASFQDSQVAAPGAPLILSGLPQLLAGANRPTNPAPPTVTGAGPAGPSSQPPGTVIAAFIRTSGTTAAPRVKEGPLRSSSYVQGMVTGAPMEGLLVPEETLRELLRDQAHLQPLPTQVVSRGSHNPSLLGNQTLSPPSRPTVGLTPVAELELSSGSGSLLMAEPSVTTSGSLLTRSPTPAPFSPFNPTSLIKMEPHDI
Chain of HSF1 (Q00613 whole entry): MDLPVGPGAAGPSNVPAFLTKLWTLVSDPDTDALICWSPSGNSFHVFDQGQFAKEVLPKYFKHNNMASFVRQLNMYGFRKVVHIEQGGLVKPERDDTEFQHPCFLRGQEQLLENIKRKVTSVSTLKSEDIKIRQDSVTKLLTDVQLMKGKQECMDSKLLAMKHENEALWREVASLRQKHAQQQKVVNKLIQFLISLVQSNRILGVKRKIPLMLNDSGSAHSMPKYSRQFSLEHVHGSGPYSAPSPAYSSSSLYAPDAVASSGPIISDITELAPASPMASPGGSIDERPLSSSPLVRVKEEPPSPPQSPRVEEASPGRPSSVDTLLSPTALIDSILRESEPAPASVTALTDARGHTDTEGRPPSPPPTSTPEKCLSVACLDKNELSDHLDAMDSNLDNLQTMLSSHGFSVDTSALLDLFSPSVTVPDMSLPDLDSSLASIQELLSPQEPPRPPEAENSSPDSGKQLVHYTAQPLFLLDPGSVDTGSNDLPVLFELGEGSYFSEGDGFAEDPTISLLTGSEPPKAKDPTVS

GCTCCA
binding signal [1]: 1.23 fold enrichment (6-mer frequency, TF over GST control)
binding signal [2]: 1.17 fold enrichment (6-mer frequency, TF over GST control)
binding signal [3]: 1.33 fold enrichment (6-mer frequency, TF over GST control)
binding signal [4]: 1.18 fold enrichment (6-mer frequency, TF over GST control)
binding signal [5]: 1.2 fold enrichment (6-mer frequency, TF over GST control)
binding signal [6]: 1.19 fold enrichment (6-mer frequency, TF over GST control)
binding signal [7]: 1.28 fold enrichment (6-mer frequency, TF over GST control)
binding signal [8]: 1.3 fold enrichment (6-mer frequency, TF over GST control)
binding signal [9]: 1.17 fold enrichment (6-mer frequency, TF over GST control)
binding signal [10]: 1.22 fold enrichment (6-mer frequency, TF over GST control)
binding signal [11]: 1.23 fold enrichment (6-mer frequency, TF over GST control)
binding signal [12]: 1.16 fold enrichment (6-mer frequency, TF over GST control)
binding signal [13]: 1.08 fold enrichment (6-mer frequency, TF over GST control)
binding signal [14]: 1.22 fold enrichment (6-mer frequency, TF over GST control)
binding signal [15]: 1.24 fold enrichment (6-mer frequency, TF over GST control)
binding signal [16]: 1.29 fold enrichment (6-mer frequency, TF over GST control)
binding signal [17]: 1.21 fold enrichment (6-mer frequency, TF over GST control)
binding signal [18]: 1.01 fold enrichment (6-mer frequency, TF over GST control)
binding signal [19]: 1.12 fold enrichment (6-mer frequency, TF over GST control)
